Experimental data published in PubChem BioAssay AID2405 (Southern Research Specialized Biocontainment Screening …, 2010).
A number with no mark means an inactive call. No rule for the calls is given here.

Assay: anti-RSV activity of probe candidates, cell-based (AID 2405)
Conditions: RSV cytopathic effect inhibition, HEp-2 cells, hits give high values; at 100 µM unless noted

Row | SMILES | maximum inhibition
1 | CCCN1CCN(CCCNC(=O)c2cc3c(s2)-c2c(C)cccc2OC3)CC1 | 0.38% [at 0.2 µM]
2 | O=C(CSc1nc2ccccc2c(=O)n1-c1ccc(F)cc1)Nc1ccc2c(c1)OCCO2 | 15% [at 50 µM]
3 | O=C(CSc1nc2ccccc2c(=O)n1-c1ccc(Cl)c(Cl)c1)Nc1ccc2c(c1)CCC2 | 5.37%
4 | COc1ccc(-c2csc(NC(=O)c3ccc(Cl)cc3)n2)cc1 | 0.97% [at 25 µM]
5 | O=C(Nc1nc(-c2ccc(Cl)cc2)cs1)c1ccccc1F | 3.06% [at 12.5 µM]
6 | Cc1cccc2c1-c1sc(C(=O)NCCCN3CCCC(C)C3)cc1CO2 (stereo not drawn) | 1.01% [at 0.78 µM]
7 | OC1c2c(F)cccc2N=C2CCCCCN21 (stereo not drawn) | 1.87% [at 12.5 µM]
8 | CC1(O)c2cc(Br)ccc2N=C2CCCN21 (stereo not drawn) | 2.76%
9 | O=C(CSc1nc2cccc(F)c2c(=O)n1-c1ccccc1)Nc1ccc2c(c1)CCC2 | 20.4%
10 | O=C(CSc1nc2ccccc2c(=O)n1-c1ccc(F)cc1)Nc1ccc2c(c1)CCC2 | 2.76%
11 | c1ccc2c(c1)CN1CCCC1=N2 | 1.32% [at 6.25 µM]
12 | COc1ccc(-c2csc(NC(=O)c3ccccc3F)n2)cc1 | 1.37%
13 | CN(C)CCCN1c2ccc([N+](=O)[O-])cc2CCc2cc([N+](=O)[O-])ccc21 | 10.2% [at 50 µM]
